Test systems include NCI-H23 lung; NCI-H322M lung; HOP-62 NSCLC; NCI-H460 lung; HOP-92 NSCLC; NCI-H522 lung; A549/ATCC NSCLC; 786-0 renal; COLO 205 colon; DU-145 prostate; K-562 leukemia; MALME-3M melanoma; MDA-MB-231 breast; RXF 393 renal; SF-268 CNS; SF-295 CNS; SF-539 CNS; UACC-257 melanoma; M14 melanoma; HCT-15 colon.
Holding throughout (assay): NCI-60 one-dose screen, 48 h (100 = growth as untreated, 0 = no growth, -100 = all killed)
Holding throughout (settings): 10 µM unless noted

This is part of a sample that, as a whole, favours compounds with a hit. Of some 83,000 tested, about 20% had one in any assay.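 Single-dose data. Exposure time 48 hours. Values below 10 considered active.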 Unmarked numbers belong to inactive results. Activity calls are given as the source filed them.

Turning to `O=C(NC1CCCCC1)C(c1cccs1)N(CCc1ccccc1)C(=O)c1ccco1` (stereo not given), the growth was 86.1% with NCI-H23 lung; 96.5% in the assay with NCI-H322M lung; 90.6% in the assay with HOP-62 NSCLC; 103% in the assay with NCI-H460 lung; 75.5% in the assay with HOP-92 NSCLC; 65.2% with NCI-H522 lung. For the same molecule, the growth was 92.2% in the assay on A549/ATCC NSCLC; 91.1% in the assay with 786-0 renal; 96.1% with COLO 205 colon; 103% with DU-145 prostate; 82.8% in the assay on K-562 leukemia; -11.2% (active) in the assay with MALME-3M melanoma. Besides, the growth with MDA-MB-231 breast was 98.5%; in the assay with RXF 393 renal it was 97.3%; in the assay on SF-268 CNS, 92.6%; with SF-295 CNS it was 84.7%; in the assay with SF-539 CNS it was 90.9%; in the assay with UACC-257 melanoma, 98.6%. Besides, the results for the growth in the assay with M14 melanoma and in the assay on HCT-15 colon were 93.7% and 93.4%, respectively.

As for `COc1ccc(-c2nsc3c2NC(=O)CC3c2cccc(OC)c2)cc1` (stereo not given), the growth in the assay on NCI-H23 lung was 43.3%; with NCI-H322M lung, 57%; in the assay with HOP-62 NSCLC, 39.1%; in the assay on NCI-H460 lung it was 17.6%; in the assay with HOP-92 NSCLC, 49.9%; in the assay on NCI-H522 lung, 25.5%. Also, the growth in the assay on A549/ATCC NSCLC was 37.1%; in the assay on 786-0 renal it was 49.6%; with COLO 205 colon it was -11.7% (active); in the assay with DU-145 prostate it was 13.7%; in the assay with K-562 leukemia, 18.9%; in the assay with MALME-3M melanoma, 41.5%. The growth in the assay on MDA-MB-231 breast is 73.3%; in the assay with RXF 393 renal it was 16.8%; in the assay with SF-268 CNS, 62.3%; in the assay on SF-295 CNS, 15.5%; with SF-539 CNS, 13%; with UACC-257 melanoma, 74.7%. The growth in the assay on M14 melanoma was 28.6%; with HCT-15 colon it was 26.4%.

For the molecule `COc1c2ccoc2c(/C=C/C=O)c2oc(-c3ccccc3)cc(=O)c12`, the growth with NCI-H23 lung was 50.4%; in the assay with NCI-H322M lung, 87.7%; with HOP-62 NSCLC, 59.7%; with NCI-H460 lung, 89.4%; in the assay with HOP-92 NSCLC it was 105%; in the assay with NCI-H522 lung it was 67.9%. For the same molecule, the growth in the assay on A549/ATCC NSCLC is 91.3%; in the assay on 786-0 renal it was 94.4%; in the assay with COLO 205 colon, 116%; with DU-145 prostate, 63.1%; in the assay on K-562 leukemia it was 24.1%; with MALME-3M melanoma it was 98%. In addition, the growth is 66.3% in the assay on MDA-MB-231 breast; 79% with RXF 393 renal; 39.8% with SF-268 CNS; 51.3% in the assay on SF-295 CNS; 38.3% with SF-539 CNS; 108% in the assay on UACC-257 melanoma. Besides, the growth in the assay on M14 melanoma was 70.8%; in the assay with HCT-15 colon it was 3.15% (active).

With `COc1ccc(C2=NN(/C=C3\SC(=O)NC3=Nc3ccc(F)cc3)C(c3ccc(F)cc3)C2)cc1` (stereo not given), the growth is 96.9% in the assay with NCI-H23 lung; 93.7% in the assay on NCI-H322M lung; 105% with HOP-62 NSCLC; 101% with NCI-H460 lung; 99.7% in the assay on HOP-92 NSCLC; 91.2% in the assay with NCI-H522 lung. Also, the growth is 92% with A549/ATCC NSCLC; 92.7% in the assay on 786-0 renal; 106% in the assay with COLO 205 colon; 102% in the assay with DU-145 prostate; 94.3% in the assay on K-562 leukemia; 94.3% in the assay with MALME-3M melanoma. In addition, the growth in the assay with MDA-MB-231 breast is 93.8%; in the assay with RXF 393 renal, 96%; with SF-268 CNS, 97.9%; with SF-295 CNS it was 90.8%; with SF-539 CNS, 106%; with UACC-257 melanoma it was 103%. Further, the growth is 104% in the assay on M14 melanoma and 98.9% in the assay with HCT-15 colon.

Regarding `O=NN(C(=O)NC1CCC(C(=O)O)CC1)C1CCC(C(=O)O)CC1` (stereo not given), the growth was 106% with NCI-H23 lung; 107% with NCI-H322M lung; 104% in the assay with HOP-62 NSCLC; 107% in the assay with NCI-H460 lung; 98.8% with HOP-92 NSCLC; 98.7% in the assay on NCI-H522 lung. In addition, the growth was 106% with A549/ATCC NSCLC; 107% in the assay with 786-0 renal; 115% in the assay with COLO 205 colon; 112% in the assay with DU-145 prostate; 95% in the assay with K-562 leukemia; 104% in the assay with MALME-3M melanoma. The growth in the assay on MDA-MB-231 breast is 103%; with RXF 393 renal, 106%; in the assay with SF-268 CNS, 107%; in the assay on SF-295 CNS, 107%; in the assay on SF-539 CNS, 103%; in the assay on UACC-257 melanoma it was 96.7%. Moreover, the results for the growth in the assay on M14 melanoma and in the assay on HCT-15 colon were 104% and 96.3%, respectively.

`COC(=O)C1=Nc2ccc(F)cc2/C1=C/c1sc(=S)[nH]c1O`: the growth in the assay with NCI-H23 lung was 28.6%; with NCI-H322M lung, 29%; in the assay on HOP-62 NSCLC it was 18.6%; in the assay with NCI-H460 lung, 3.2% (active); with HOP-92 NSCLC it was 22.9%; with NCI-H522 lung, -33.3% (active). Moreover, the growth is 17.7% with A549/ATCC NSCLC; 9.99% (active) in the assay with 786-0 renal; -2.37% (active) in the assay with COLO 205 colon; 11.9% with DU-145 prostate; 8.26% (active) in the assay on K-562 leukemia; 60.8% in the assay with MALME-3M melanoma. For the same molecule, the growth in the assay on MDA-MB-231 breast is 16.8%; in the assay on RXF 393 renal, 30.4%; with SF-268 CNS it was 13.1%; in the assay on SF-295 CNS it was 13.8%; in the assay on SF-539 CNS it was -26.6% (active); in the assay on UACC-257 melanoma it was 45.9%. Besides, the growth in the assay on M14 melanoma was 2.31% (active); in the assay on HCT-15 colon, 10.7%.

Regarding `CC1CCCCN1CCCNC(=O)c1ccc2c(c1)sc1nc(-c3ccc(F)cc3)cn12` (stereo not given), the growth in the assay with NCI-H23 lung is 92.1%; with NCI-H322M lung, 107%; with HOP-62 NSCLC, 90.9%; in the assay on NCI-H460 lung, 102%; in the assay with HOP-92 NSCLC it was 83.1%; with NCI-H522 lung, 102%. The growth with A549/ATCC NSCLC is 108%; in the assay with 786-0 renal, 78.8%; with COLO 205 colon it was 98%; in the assay with DU-145 prostate, 105%; in the assay with K-562 leukemia, 77%; in the assay on MALME-3M melanoma it was 98.3%. The growth was 75.2% in the assay with MDA-MB-231 breast; 91.7% with RXF 393 renal; 92.8% in the assay with SF-268 CNS; 109% in the assay with SF-295 CNS; 98.6% in the assay with SF-539 CNS; 124% with UACC-257 melanoma. The growth was 97.1% in the assay with M14 melanoma and 104% with HCT-15 colon.

For the origin of these results see PubChem BioAssay (NCI).
